From PubChem BioAssay (NCATS)
Inconclusive results are not listed. Activity calls are given as the source filed them. Unless noted, the call rests on the fitted dose curve; in most records, active means well fitted curve in either direction with a large enough effect (not every such curve was filed as active); inconclusive means small, poorly fitted or top-dose-only effect, or another doubt; inactive means flat fitted curve, though single readings scatter.

Assays:
[1] = AP1 Signaling Pathway (AID 357); settings: ME-180 AP-1-bla reporter, EGF-induced, beta-lactamase ratio, 5 h; at 17.2 µM (top of the series) unless noted;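 further: ME-180 reporter cells stimulated with EGF at its EC50 level; on the % scale 0 is the no-effect control and ±100 the full control effect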
Outline: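 Read-out was the 460nm/530nm emission ratio (excitation 405nm) after CCF4 loading for 2.5 hours at room temperature. Cells carried an AP-1-driven beta-lactamase reporter, were stimulated with EC50 EGF plus compound for 5 hours, and AC50 values came from titrations.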

[2] = NFAT Signaling Pathway (AID 444); settings: Jurkat NFAT-bla M1, carbachol, beta-lactamase ratio, 5 h; at 17.2 µM (top of the series) unless noted;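 further: carbachol stimulus at about its EC50 of 1 µM final; on the % scale 0 is the no-effect control and ±100 the full control effect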
Outline: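 Read-out: CCF4 FRET ratio (460 nm/530 nm) after 1 h RT dye loading, used for %activity and AC50 from titration series. Cells: Jurkat NFAT-β-lactamase/M1 line, treated with compound plus 1 uM carbachol for 5 h, 37 °C.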

[3] = Stat Signaling Pathway (AID 446);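 further: ME-180 cervical cancer cells given 40 pM IL-6 alongside compound; SIE-controlled beta-lactamase reporter measured as 460/530 nm FRET emission ratio; on the % scale 0 is the no-effect control and ±100 the full control effect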
Outline: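 Reporter line: ME-180 cervical carcinoma, SIE-beta-lactamase. Treatment: compound with 40 pM IL-6, 5 hrs, 37 C, in low-serum OPTI-MEM with 10 mM HEPES pH 7.3. Detection: 460/530 nm fluorescence.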

[4] = target: Glucocorticoid receptor (Homo sapiens) (UniProt P04150); test: GR-GFP Redistribution (AID 450;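 active means compounds whose dose series gives a full or clear partial fitted curve of increased nuclear translocation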; further: potency means the concentration at half of the fitted maximal effect); settings: U2OS GR-GFP nuclear translocation, laser cytometry, 2 h
Chain of Glucocorticoid receptor (Homo sapiens) (P04150 whole entry, looked up): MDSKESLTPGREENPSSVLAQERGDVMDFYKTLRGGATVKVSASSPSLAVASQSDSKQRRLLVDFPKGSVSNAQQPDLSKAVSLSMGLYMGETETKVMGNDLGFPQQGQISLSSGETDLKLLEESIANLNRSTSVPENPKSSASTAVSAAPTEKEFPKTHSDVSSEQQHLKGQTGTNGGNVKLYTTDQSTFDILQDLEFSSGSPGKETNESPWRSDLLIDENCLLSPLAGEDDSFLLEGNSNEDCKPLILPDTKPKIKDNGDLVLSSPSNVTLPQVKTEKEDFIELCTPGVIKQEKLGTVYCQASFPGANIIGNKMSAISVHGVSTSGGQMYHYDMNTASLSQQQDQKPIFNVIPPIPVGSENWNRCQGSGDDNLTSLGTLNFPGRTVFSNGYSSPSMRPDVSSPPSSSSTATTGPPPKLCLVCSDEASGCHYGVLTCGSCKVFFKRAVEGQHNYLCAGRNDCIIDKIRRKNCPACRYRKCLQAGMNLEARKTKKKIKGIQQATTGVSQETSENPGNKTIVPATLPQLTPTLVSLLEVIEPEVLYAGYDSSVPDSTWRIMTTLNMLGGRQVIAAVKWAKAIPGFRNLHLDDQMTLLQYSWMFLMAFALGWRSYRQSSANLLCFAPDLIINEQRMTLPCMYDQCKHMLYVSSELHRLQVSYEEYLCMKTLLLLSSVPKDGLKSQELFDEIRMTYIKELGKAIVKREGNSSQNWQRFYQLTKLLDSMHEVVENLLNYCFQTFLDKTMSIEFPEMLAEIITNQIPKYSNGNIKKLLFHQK

O=c1[nH]c(=O)n(C2CCCCC2)c(O)c1C=NCCCn1ccnc1
inactive: activity change, negative = inhibition [1] 0.159% | activity change, negative = inhibition [2] -4.42% | outcome [3] | Potency [4] > 20.6 µM
